Screening data: PubChem, Center for Chemical Genomics, University of Michigan
This is one part of a sample in which hits are shown more often than they occur.
Dicer processing: human Dicer pre-microRNA cleavage inhibition; Q9UPY3; cat-ELCCA pre-miR-21 Dicer processing, chemiluminescence; stronger effect = higher value; z-score at 25 µM; actives 6% (n = 47,000); in the data active means z-score above about 3, passing the limit was not always enough;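 further: plate controls were vehicle for no effect and no enzyme for full effect; higher signal means more uncleaved substrate so more Dicer inhibition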
* hit, by the source's call.

SMILES	Dicer processing
N#Cc1cnn(-c2ccc(F)cc2)c1NC(=O)C1CCCCC1	-0.55
O=C(O)c1ccc2[nH]cc(C(=O)O)c(=O)c2c1	0.58
Cc1cc(Br)ccc1NC(=O)C1Sc2nnc(C)n2NC1c1ccc(Cl)cc1 (centres undefined)	2.5
CC(CN(C)Cc1ccccc1)OC(=O)C1COc2ccccc2O1 (centres undefined)	3.5*
Cc1ccc2nc(C)cc(NCCO)c2c1	-1.1
COc1ccc(-c2nc3sc4c(c3c(=O)[nH]2)CCCC4)cc1OC	5.1*
COc1ccc(C2Nc3cccc4cccc(c34)N2)cc1Br	4.9*
Cc1ccccc1C1CC(=O)NC(SCc2ccccc2)=C1C#N (centres undefined)	-0.3
Cc1ccc(-n2cccc2)c(NC(=O)c2cccc(C(F)(F)F)c2)c1	-1.4
O=C(CSc1nc2ccccc2o1)N1CCc2c([nH]c3ccccc23)C1C(F)(F)F (centres undefined)	-2.8
O=C(Nc1ccc(N2CCOCC2)cc1)c1ccc(Oc2cc(Cl)cc(Cl)c2)o1	0.52
COCc1cc(C)nc2sc(C(=O)OC)c(N)c12	1
O=C(Cn1c(=O)oc2ccccc21)Nc1nnc(SCC(=O)N2CCOCC2)s1	3.2*
Cc1nc2ccc(N3NOC=C3O)cc2s1	1.2
O=S(=O)(c1ccc2ccccc2c1)N1CCCCC1	1.2
N#CCS(=O)(=O)c1cccc(Cl)c1	-0.17
c1csc(CNc2nc3ccccc3n2CCN2CCCCC2)c1	-0.42
COc1ccc(OC)c(OCCOCCOc2cc(OC)ccc2OC)c1	0.42
CCC(CO)NC(=S)Nc1c(C)cc(C)cc1C (centres undefined)	-0.92
CCCCN1C2=NCCN2c2ccccc21	-0.46
COC(=O)c1cnc(NNC(=O)c2ccc(F)cc2)nc1C(F)(F)F	0.47
COc1ccccc1NC(=O)CSC1=NCCS1	4.2*
COc1ccc2[nH]c(C(=O)O)cc2c1	0.75
COc1ccc(C2=NN3C(C2)c2cc(Br)ccc2OC3c2ccncc2)cc1 (centres undefined)	8.2*
Cc1cccc(NC(c2cccnc2)c2ccc3cccnc3c2O)n1 (centres undefined)	3.5*
SMILES	Dicer processing
O=C1Nc2ccccc2/C1=C/c1cn[nH]c1-c1cccs1	1.4
CC(C)(C)NC(=O)[C@@H]1C[C@@H]2CCCC[C@@H]2CN1C(=O)COc1ccc(Cl)cc1Cl	-0.67
CC1(C)Cc2c(C#N)c(SCc3ccccc3)nc(N3CCOCC3)c2CO1	-1.2
CC12CN3CC(C)(CN(C1)C3c1ccc(O)cc1)C2O (centres undefined)	0.36
O=C1NC(c2ccccc2)=N/C1=C/c1ccccc1	-0.81
CCCc1c(C(=O)OCC)cnn1-c1c(Cl)cc(Cl)cc1Cl	-1.2
Cn1c(=O)c2c(nc(N3CCCCCC3)n2C)n(C)c1=O	0.33
CC1CCc2c(sc(NC(=O)c3ccco3)c2C(=O)N2CCOCC2)C1 (centres undefined)	3*
O=C(O)CSc1nc2ccccc2n1Cc1ccccc1	-1.6
O=[N+]([O-])c1cc(C(F)(F)F)ccc1Sc1n[nH]c(-c2ccc(Cl)cc2)n1	-0.07
CCOC(=O)c1cc(-c2ccccc2)sc1NC(=O)CN1CCN(c2ccccc2)CC1	-1.8
O=C(CC1(O)C(=O)Nc2ccc(Br)cc21)c1cccs1 (centres undefined)	-1.9
COC(=O)C1=C(C)Nc2nc3ccccc3n2C1c1ccccc1Cl (centres undefined)	0.6
Cc1ccc(S(=O)(=O)N2CCN(Cc3ccc4c(c3)OCO4)CC2)cc1	7.4*
O=C1CSc2nc(-c3ccccc3)c(-c3ccccc3)n21	-0.62
COc1cc(Sc2ccc(Cl)cc2)ccc1[N+](=O)[O-]	-0.52
Cc1c(C(=O)N(Cc2ccccc2)C2CCS(=O)(=O)C2)oc2ccccc12 (centres undefined)	1.1
O=c1c2cc([N+](=O)[O-])ccc2oc2ncccc12	-0.58
CCOC(=O)C(C(=O)OCC)c1c([N+](=O)[O-])c(=O)n(C)c2ccccc12	-1.6
O=C(/C=C/Sc1nc2ccccc2o1)c1ccc(Cl)cc1	2.4
Fc1cccc(Cl)c1CN1CCN(CCCNc2ncnc3scc(-c4ccccc4)c23)CC1	-0.4
COc1cccc(NC(=S)C(C#N)C(=O)N2CCCC2)c1 (centres undefined)	-1.6
CC1=C(C(N)=O)C(c2ccccc2F)n2nnnc2N1 (centres undefined)	1.1
O=C(Nc1ccccc1)c1ccc2ccccc2c1O	0.47
Cc1cc(C(=O)N=S(C)(=O)c2cccs2)no1 (centres undefined)	-1.1
SMILES	Dicer processing
Cc1cccc(C)c1NC(=O)N(Cc1ccccc1)C(=O)CC#N	0.25
Cc1ccc(C2C(C(=O)c3cccs3)=C(O)C(=O)N2CCCn2ccnc2)cc1 (centres undefined)	3.3*
N#Cc1cnc2c(-c3ccc(Cl)cc3)cnn2c1N	0.25
CN(/N=C/c1ccccc1)c1ncc(C(F)(F)F)cc1Cl	1.3
c1ccc(CCc2nnc3c4c5c(sc4ncn23)CCCC5)cc1	0.1
CCOC(=O)c1cc(CC)sc1NC(=S)Nc1cccc(Cl)c1	7.1*
Cc1ccc(C(=O)N2CCN(c3ncnc4cc(-c5ccc(C(C)(C)C)cc5)sc34)CC2)cc1	0
N=C(N)SCc1cccc(Cl)c1	1.3
O=C1CC(c2cccs2)CC2=C1C(c1cccc(O)c1)Nc1ccccc1N2 (centres undefined)	3.2*
CC(c1ccccc1)n1c(SCCS(=O)(=O)c2ccc(F)cc2)n[nH]c1=O (centres undefined)	-0.26
COC(=O)COc1ccc2c(c1)C(=O)c1cc(OCC(=O)OC)ccc1-2	-4.1
CC(C)(C)c1ccc(NC(=O)Nc2sccc2-n2cccc2)cc1	6.4*
N#Cc1c(-c2ccc(Cl)cc2)cc(-c2ccccc2)[nH]c1=S	3.8*
O=C(Nc1ncc2c(n1)CC(c1ccccc1)CC2=O)c1ccco1 (centres undefined)	4.2*
COc1ccccc1NC(=O)NC1CCN(c2ncc(C(F)(F)F)cc2Cl)CC1	-0.63
CCOc1ccc(C)cc1S(=O)(=O)n1ccnc1C	0.32
Fc1ccc(-c2nc3ncccc3o2)cc1	3.3*
CC(C)(C)c1ccc(N=C(C#N)C2=C(O)c3ccccc3C2=O)cc1	3.1*
CCOC(=O)c1cnn(-c2c([N+](=O)[O-])c(C)nn2C)c1/N=C\N(C)C	-0.47
CNC(=S)NNC(=O)C(C)Oc1ccccc1-c1ccccc1 (centres undefined)	1.8
Cc1ccc(S(=O)(=O)c2c(C)cc(C)cc2C)cc1	-1.1
Cc1ccc(-c2nc3cc(Cl)ccc3o2)cc1NC(=O)c1ccc([N+](=O)[O-])o1	0.65
COC(=O)c1ccc(S(=O)(=O)NCc2ccc3c(c2)OCO3)n1C	6.1
N#C/C(=C\N1CCCC1)S(=O)(=O)c1ccc(Cl)cc1	1.6
Cc1nc(-c2ccc(F)cc2)c(CC(=O)O)s1	0.61
O=C(O)c1cccc(CSc2cccs2)c1	-0.83
O=[N+]([O-])c1cc(C(F)(F)F)ccc1S(=O)(=O)c1ccc(Cl)cc1	2
